Screening data from PubChem.
VACV mCherry inh – qHTS for Stage-Specific Inhibitors of Vaccinia Orthopoxvirus: mCherry Reporter Primary qHTS; Vaccinia virus mCherry reporter infection, fluorescence; Potency, µM (series often up to 36.5 µM), actives largely listed as inhibitors; 0.63% of 310,000 active; AID 720579, 2013; calls by dose curve; tested in A549 cells; also: nearly all actives have a fitted effect of over 35% in size
HCV inhibitor – qHTS Assay for Inhibitors of Hepatitis C Virus (HCV) | Huh7.5.1 HCVcc-Cre infection, luciferase reporter, 44 h | Potency, µM (titrated, usually from 41.8 µM), usual class: inhibitors | 3.4% of 340,000 active | AID 651820, 2012; active = well fitted inhibition curve with a large enough effect; inconclusive = small, poorly fitted or top-dose-only effect, or another doubt; inactive = no such curve, though single readings can be large or run the other way
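Reporter virus HCVcc-Cre (~0.5 moi) infects cells exposed to compound; seeding density 1,000 cells/well with 4 h settling beforehand. Luminescence, 15 sec read, taken 44 h post-infection following a 15 min RT substrate incubation.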
Vaccinia Venus – qHTS for Stage-Specific Inhibitors of Vaccinia Orthopoxvirus: Venus Reporter Primary qHTS; Vaccinia virus Venus reporter expression, fluorescence; Potency, µM (doses to about 36.5 µM), hits mostly inhibitors; 0.46% of 330,000 active; AID 720580, 2013; calls by dose curve; tested in A549 cells; also: nearly all actives have a fitted effect of over 30% in size
Large screens that a line does not name were inactive. Shown are actives, neighbours in structure and some others; about 3.3% of the full set was active somewhere.

Clc1cccc(Nc2nc(-c3cccnc3)cs2)c1	HCV inhibitor 2.8µM (no result: VACV mCherry inh, Vaccinia Venus)
CCC(C)NCC(O)(c1ccc(Cl)cc1)c1ccc(Cl)cc1 (stereo not given)	none
O=C(CN1N=C(c2ccccc2)CCC1=O)NCc1ccc(F)cc1Cl	none (no result: HCV inhibitor)
O=C(NCC1CCCO1)c1cccc(S(=O)(=O)Nc2ccc(SC(F)F)cc2)c1 (stereo not given)	none
O=C(Nc1ccncc1)Nc1cccc(Cl)c1	none (no result: VACV mCherry inh, Vaccinia Venus)
C=CCN(CC=C)C(=O)c1ccc2nc(Cc3ccc(OC)c(OC)c3)oc2c1	HCV inhibitor 11.2µM
CCOC(=O)CN1C(=O)C(O)(CC(=O)c2cc(OC)ccc2OC)c2ccccc21 (stereo not given)	none (no result: HCV inhibitor)
CCC(=O)Nc1ccc(N2CCN(C(=O)c3cccs3)CC2)cc1	none (no result: VACV mCherry inh, Vaccinia Venus)
Cc1ccccc1NS(=O)(=O)c1cc(C(=O)Nc2cccnc2)ccc1C	HCV inhibitor 31.6µM
CCN(Cc1cccc(S(=O)(=O)O)c1)c1ccc(C(=C2C=CC(=[N+](CC)Cc3cccc(S(=O)(=O)O)c3)C=C2)c2ccc(O)cc2S(=O)(=O)O)cc1	VACV mCherry inh 10µM (no result: HCV inhibitor)
O=C(Nc1ccc(N2CCN(c3ccc(C(F)(F)F)cn3)CC2)nc1)c1cccs1	none
CCOC(=O)/C=C1\CN(Cc2cc(OC)c(OC)c(OC)c2)S(=O)(=O)c2ccccc21	HCV inhibitor 3.2µM, Vaccinia Venus inconclusive
Cc1ccccc1-c1nc(-c2ccc(NC(=O)c3cccs3)cc2)no1	HCV inhibitor 14µM
O=C(Nc1ccc(-c2noc(-c3ccccc3F)n2)cc1)c1cccs1	none
Nc1nc(=S)c2[nH]c(=S)[nH]c2[nH]1	VACV mCherry inh inconclusive
CCN(CC)CCN(C(=O)c1ccco1)c1nc2cc(C)cc(C)c2s1	none (no result: HCV inhibitor)
Cc1ccc2nc(-c3ccc(SCC(=O)Nc4nnc(C)s4)nc3)[nH]c2c1	VACV mCherry inh inconclusive, Vaccinia Venus 11µM
Cc1cc(C)c(C(=O)/C=C/C=C/c2ccccc2)c(=O)[nH]1	Vaccinia Venus inconclusive
CN(C)C(=O)CCc1ccc2c3c([nH]c2c1)[C@]1(C)[C@@H](C(=O)N2CCOCC2)C[C@H](CC(=O)NCCN2CCOCC2)C(=O)N1CC3	none
C=CCOc1ccc(/C=N/Nc2ccccn2)cc1OC	HCV inhibitor 14µM
COc1ccc(/C=N/NC(=O)C2C(C=C(Cl)Cl)C2(C)C)c(OC)c1 (stereo not given)	HCV inhibitor inconclusive
O=C(NCC1CCCO1)c1ccc(N2C(=O)C3CCCCC3C2=O)cc1 (stereo not given)	none
CC1CCN(C(=O)COC(=O)c2cc(Cl)c3c(c2)OCO3)CC1	HCV inhibitor inconclusive
CC(C)n1ncc2c(C(=O)NCC(=O)Nc3ccccc3Br)cc(C3CC3)nc21	none (no result: VACV mCherry inh, Vaccinia Venus)
COc1cc(=O)n2c(c1C(=O)N(C)C(C)c1ccco1)CCN(C(=O)c1ccc(C(C)=O)cc1)CC2 (stereo not given)	none (no result: HCV inhibitor)
O=C1CCN(CCCc2ccccc2)CCN1[C@H](CO)Cc1ccccc1	Vaccinia Venus inconclusive
Cc1cc(C(=O)Nc2cccc(F)c2)c2c(C)nn(-c3cccc(Cl)c3C)c2n1	none (no result: HCV inhibitor)
COc1ccc(-c2cc(-c3c(O)c(OC)c4occc4c3OC)[nH]n2)cc1	HCV inhibitor 32µM (no result: VACV mCherry inh, Vaccinia Venus)
COc1ccccc1-c1nc(C#N)c(N2CCc3ccccc3C2)o1	HCV inhibitor 11µM (no result: VACV mCherry inh, Vaccinia Venus)
O=C(COc1cc2oc(=O)c3c(c2cc1Cl)CCC3)NCc1ccccn1	none (no result: VACV mCherry inh, Vaccinia Venus)
Cc1ccc(S(=O)(=O)c2nc(Nc3ccccc3C#N)sc2Cl)cc1	none
O=C(N/N=C/c1ccco1)c1cc(-c2ccccc2)nc2ccccc12	VACV mCherry inh inconclusive
CCc1c(C)nc2cc(-c3ccc(OC)c(OC)c3)nn2c1NCC1CC1	VACV mCherry inh inconclusive, HCV inhibitor 11.2µM, Vaccinia Venus inconclusive
CC(=O)Nc1ccc(C2=CC(=O)C[C@H](c3ccc4c(c3)OCO4)C2)cc1	VACV mCherry inh inconclusive
COc1ccc(NC(=O)CC2C(=O)N(c3cccc(OC)c3)C(=O)N2Cc2ccc3c(c2)OCO3)cc1 (stereo not given)	none (no result: HCV inhibitor)
Cc1ccc(C)c(S(=O)(=O)NCC(=O)Nc2ccc3c(c2)OCO3)c1	none
COc1ccccc1OCCNC(=O)Cc1ccc(S(=O)(=O)N2CCOCC2)s1	none
Cc1c(C)c2c(c(C)c1O)CCC(C)(CCCC(C)CCCC(C)CCCC(C)C)O2 (stereo not given)	none (no result: HCV inhibitor)
O=C(CCOc1ccccc1)N(Cc1cccnc1)c1nc2ccc(F)cc2s1	none (no result: HCV inhibitor)
Cc1ccc(CNc2ncnc3sc(C(=O)N4CCC(N5CCCC(O)C5)CC4)c(C)c23)o1 (stereo not given)	none (no result: HCV inhibitor)
CCCNC(=O)COC(=O)c1ccccc1C(=O)c1ccc(Cl)c([N+](=O)[O-])c1	VACV mCherry inh inconclusive, HCV inhibitor inconclusive, Vaccinia Venus 14µM
O=C(COC(=O)c1cc(-c2ccccc2)nc2ccccc12)c1ccc(Br)cc1	none (no result: HCV inhibitor)
COc1ccc(N(C)S(=O)(=O)c2ccc3c(c2)n(C)c(=O)c(=O)n3C)cc1	none (no result: HCV inhibitor)
COc1ccc(N(C(=O)c2cnccn2)C(C(=O)NC2CCCCC2)c2ccc(Cl)cc2)cc1 (stereo not given)	none
CCOc1cccc(-c2nn(-c3ccccc3)cc2/C=C(/C#N)C(=O)NCCCn2ccnc2)c1	VACV mCherry inh inconclusive, HCV inhibitor 18µM, Vaccinia Venus inconclusive
Nc1cc(=O)[nH]c(SCc2ccc(Cl)cc2Cl)n1	HCV inhibitor 3.2µM (no result: VACV mCherry inh, Vaccinia Venus)
COCc1c(C(=O)N2CCN(C3CCCC3)CC2)cnn1-c1nccc(-c2cccs2)n1	none (no result: HCV inhibitor)
COc1ccc(C2=NS(=O)(=O)N(C)C(C(=O)NCc3ccccc3)=C2)cc1OC	none
C#CCOc1ccc(Cl)cc1/C=N/O	none
Cc1ccc(S(=O)(=O)Oc2ccc3c(c2)O/C(=C\c2cccnc2)C3=O)cc1	none (no result: VACV mCherry inh, Vaccinia Venus)
COc1cccc(OCc2cc(C(=O)N3CCC(c4ccncc4)CC3)no2)c1	HCV inhibitor 10µM
COc1cc(C2OCC3C(c4ccc(OC5OC(CO)C(O)C(O)C5O)c(OC)c4)OCC23)ccc1O (stereo not given)	none
O=C(N/N=C/c1ccc([N+](=O)[O-])o1)c1cc(-c2cccc(Br)c2)nc2ccccc12	HCV inhibitor 10µM
CCOc1ccc(C(=O)NNC(=O)CCNC(=O)c2ccco2)cc1OC	none
Cc1cc(Cl)ccc1OCC(=O)N1CCOc2ccc(CN3C[C@@H](C)O[C@@H](C)C3)cc2C1	none (no result: HCV inhibitor)
CSc1cc(-c2ccc(Cl)cc2)c(C(=O)NN)s1	HCV inhibitor 3.5µM (no result: VACV mCherry inh, Vaccinia Venus)
CN(C)c1ccc(C=c2c3ccccc3n3c2c2c([n+]3C)CCCC2)cc1	VACV mCherry inh 3.2µM, HCV inhibitor inconclusive, Vaccinia Venus 6.3µM
COc1ccc(-c2csc(NC(=O)C3CSC4(C)CCC(=O)N34)n2)cc1OC (stereo not given)	HCV inhibitor inconclusive
COC(=O)CN1C(=O)C(O)(CC(=O)c2ccc(Cl)cc2)c2ccccc21 (stereo not given)	none
CCOc1ccc(-c2nc(N)ncc2Oc2ccc(OC)cc2)c(O)c1	VACV mCherry inh inconclusive, HCV inhibitor 14µM
Cc1ccc(NC(=O)Nc2ccc(F)c(Cl)c2)cc1	HCV inhibitor inconclusive
COc1cnc(-c2ccccn2)nc1Oc1ccc(F)cc1F	VACV mCherry inh inconclusive
COc1cc(C2NC(=S)NC3=C2CCc2ccccc23)cc(OC)c1OC (stereo not given)	none
Fc1cccc(-c2cc3nc4c(c(NCc5ccco5)n3n2)CCCC4)c1	HCV inhibitor inconclusive
C#CCSc1nnnn1-c1ccc(OCC)cc1	none
O=C1c2ccccc2C(=O)c2c(NCc3cccnc3)cccc21	HCV inhibitor inconclusive
